Test results published in ChEMBL document CHEMBL3988442, “University of Dundee, Small-Polar-MMV Screening Library” (2021).
The campaign covered roughly 69,000 compounds. About 950 (1.4%) showed an effect of 50% or more. For the sample, strong results were picked, then their nearest neighbours and some compounds at random.

These molecules were tested on Mycobacterium tuberculosis (assay: Cornell M. t heat shock assay; also: in the data most compounds retested in dose-response had high values).
Assay type: functional, organism-based
Set-up: dose or concentration left out as unconfirmed
With O=C(c1cscn1)N1CC[C@H]2C[C@H](c3nnc(C4CC4)o3)O[C@@H]2C1 the “Percent Effect” value was 27.2%.
O=C(O)C(F)(F)F.c1cnc(N2CCCC3(CCN(CC4CCOC4)CC3)C2)nc1 (centres undefined) was tested, and the “Percent Effect” value was -17.62%.
In the case of c1ccc(O[C@H]2COCCN(Cc3c[nH]c4ccccc34)C2)cc1, the “Percent Effect” value is reported as 78.8%.
For O=C(O)C(F)(F)F.O=C1COC2(CCN(C(=O)c3ccco3)CC2)CN1Cc1cccnc1, the “Percent Effect” value was -2.228%.
In the case of CC(=O)N1CCN(Cc2ccc(C)o2)CC2(CC(=O)N(C)C2)C1.O=C(O)C(F)(F)F (centres undefined), the “Percent Effect” value is reported as -2.414%.
With Cc1cc(C)n(CC2CCCN2Cc2nc(N)c3ccccc3n2)n1 (centres undefined) the “Percent Effect” value was 96.02%.
CC(C)c1nc(N2CCC(N3CCCC(O)C3)CC2)c2cnn(C)c2n1 (centres undefined) was tested, and the “Percent Effect” value was -1.228%.
For O=C(O)C(F)(F)F.O=C(c1ccc[nH]1)N1CCCn2c(CNC3CCC3)nnc2C1, the “Percent Effect” value was 92.9%.
For Fc1ccc2[nH]c(C3CCCN3CCc3ccccn3)nc2c1 (centres undefined), the “Percent Effect” value was 61.35%.
In the case of CC(C)N1CCOCC2(CCCN(C(=O)CCc3cccnc3)C2)C1.O=C(O)C(F)(F)F (centres undefined), the “Percent Effect” value is reported as -33.91%.
For Cc1cc(N2CCC(CO)(CC3CCCCO3)CC2)nc2ccccc12 (centres undefined), the “Percent Effect” value was 3.069%.
With CN1CCc2cc(C(=O)N(C)C)c(NCC3CC3)nc2CC1.O=C(O)C(F)(F)F.O=C(O)C(F)(F)F the “Percent Effect” value was -30.07%.
In the case of O=C(O)Cn1ccc(=O)c2ccc(Cl)cc21, the “Percent Effect” value is reported as -0.616%.
Cc1ccc(-c2nc(CN3CCn4c(nnc4C4CC4)C3)cs2)o1 was tested, and the “Percent Effect” value was 171.6%.
In the case of Cc1nc(CN2CCOCC3(CCN(c4cnccn4)CC3)C2)cs1.O=C(O)C(F)(F)F, the “Percent Effect” value is reported as -3.315%.
With Cc1nn(CC(=O)Nc2cccc(F)c2)c(N)c1C#N the “Percent Effect” value was 4.908%.
For O=C(O)C(F)(F)F.O=C(O)C(F)(F)F.O=C(O)C(F)(F)F.c1cnn(C[C@@H]2C[C@@H]3CN(CC4CC4)CC[C@@H]3N2c2nccs2)c1, the “Percent Effect” value was -5.195%.
With COc1ccc(CNC(C)Cn2cccn2)cc1OC (centres undefined) the “Percent Effect” value was -13.02%.
For CCNC(=O)c1ccnc(N2CCCC(COc3ccccc3C)C2)c1 (centres undefined), the “Percent Effect” value was -1.28%.
CCOC1COC2(CCN(Cc3cccnc3OC)CC2)C1.O=C(O)C(F)(F)F.O=C(O)C(F)(F)F (centres undefined) was tested, and the “Percent Effect” value was 16.61%.
In the case of CCCc1noc(CS(=O)(=O)CC(=O)NC(C)CCC)n1 (centres undefined), the “Percent Effect” value is reported as 60.91%.
In the case of O=C(O)C(F)(F)F.O=C(c1cc[nH]n1)N1CCc2onc(COc3cccnc3)c2C1, the “Percent Effect” value is reported as 4.696%.
Cc1cc(CN2C[C@H]3CC[C@@H]2CN(C2Cc4ccccc4C2)C3)on1 was tested, and the “Percent Effect” value was 16.59%.
In the case of Cn1nnc2c1CCN(Cc1nccs1)C2COCc1ccccc1.O=C(O)C(F)(F)F (centres undefined), the “Percent Effect” value is reported as 7.839%.
In the case of COc1ccc(CN(C(=O)C2CCOCC2)c2ccncc2)cc1, the “Percent Effect” value is reported as -4.775%.
In the case of COc1c[nH]c(C(=O)Nc2nc(C(C)(C)C)cs2)cc1=O, the “Percent Effect” value is reported as 39.24%.
Cc1cnn(CC2CCCN2Cc2nc3ccccc3c(=O)[nH]2)c1 (centres undefined) was tested, and the “Percent Effect” value was 89.62%.
In the case of CN(CCc1ccccn1)Cc1nccn1Cc1ccccc1, the “Percent Effect” value is reported as 101.1%.
With Cc1cnc2cc(C3CCN(C(=O)c4ccncc4)CC3)[nH]c2n1 the “Percent Effect” value was 11.57%.
For CCCN(C(=O)c1ccncc1)c1nc2c(s1)CCc1c-2cnn1C, the “Percent Effect” value was 61.93%.
With COc1ccc(CNC(Cc2cccs2)c2nc(C)c(C)s2)cc1OC.Cl (centres undefined) the “Percent Effect” value was -4.28%.
In the case of CN1C[C@@H]2CN(C(=O)C3CC=CC3)C[C@@H]2C1=O, the “Percent Effect” value is reported as -1.029%.
For O=C(CN1CCCC(Cn2cncn2)C1)Nc1cccnc1 (centres undefined), the “Percent Effect” value was 9.071%.
COCCN1CCCn2c(nc(Cn3cncn3)cc2=O)C1.O=C(O)C(F)(F)F was tested, and the “Percent Effect” value was 17.08%.
In the case of Cc1noc(C)c1C(=O)NCc1ccnc(OCC(F)(F)F)c1, the “Percent Effect” value is reported as 0.8028%.
With CC(C1CCN(Cc2cccc(OC(F)F)c2)CC1)N1CCOCC1 (centres undefined) the “Percent Effect” value was 1.128%.
In the case of Cc1cc(CNc2nccc(N)n2)c2[nH]c(C)c(C)c2c1, the “Percent Effect” value is reported as 6.431%.
In the case of CC(=O)N1CCCC1c1nnn2cc(Nc3ccccc3)ccc12.O=C(O)C(F)(F)F (centres undefined), the “Percent Effect” value is reported as 86.99%.
With COCC(=O)NCc1cc(=O)n2c(n1)CN(CC1CC1)CCC2.O=C(O)C(F)(F)F the “Percent Effect” value was 0.2802%.
With CN1CCOCC2(CCCN(C(=O)Cc3ccncc3)C2)C1.O=C(O)C(F)(F)F (centres undefined) the “Percent Effect” value was -28.6%.
In the case of Cc1ccc(CN2CCOCC3(CCN(Cc4cccs4)C3)C2)o1.O=C(O)C(F)(F)F.O=C(O)C(F)(F)F (centres undefined), the “Percent Effect” value is reported as -11.36%.
For CC(C)c1cc(NCC(O)c2ccncc2)n2nccc2n1 (centres undefined), the “Percent Effect” value was 0.8571%.
For Cl.Cl.c1ccc(OC[C@@H]2CCC[C@@]23CNCCO3)nc1, the “Percent Effect” value was -6.285%.
CCOC(=O)N1CCN(C(=O)c2cc(-c3ccccc3F)on2)CC1 was tested, and the “Percent Effect” value was 9.54%.
In the case of COCCN1CCC2(CC1)C(=O)Nc1ccc(C(=O)NC(C)C)cc12.O=C(O)C(F)(F)F, the “Percent Effect” value is reported as -30.6%.
With Cc1nc[nH]c1CN(Cc1ccccc1F)C1CC(C)(C)NC(C)(C)C1.O=C(O)CC(O)(CC(=O)O)C(=O)O the “Percent Effect” value was -2.69%.
COCCn1ccc(=O)c(OCC(=O)Nc2ccc(Br)cc2)c1C was tested, and the “Percent Effect” value was 17.79%.
With Cc1nc(CN2C(=O)C[C@H]3[C@H]2CCN3C2CCOC2)cs1.O=C(O)C(F)(F)F (some centres undefined) the “Percent Effect” value was -20.37%.
In the case of CCc1cc(CN2C[C@H]3CC[C@@H]2CN(C2Cc4ccccc4C2)C3)on1, the “Percent Effect” value is reported as 30.93%.
For CCCN1CCCC2(CCN(Cc3cncn3C3CCCC3)C2)C1=O (centres undefined), the “Percent Effect” value was -6.674%.
For CN(C)[C@@H]1CN(Cc2cnn(C)c2)[C@@H]2COC[C@H]12.O=C(O)C(F)(F)F.O=C(O)C(F)(F)F.O=C(O)C(F)(F)F, the “Percent Effect” value was -14.51%.
For COc1ccccc1OCCNCCn1cccn1, the “Percent Effect” value was -4.408%.
For Cc1csc(C(Cc2ccsc2)NC(=O)CN(C)Cc2cccnc2)n1.Cl (centres undefined), the “Percent Effect” value was -9.769%.
Cc1cnn(CC2CCCN2CC(=O)NCc2ccccn2)c1 (centres undefined) was tested, and the “Percent Effect” value was -22.46%.
For CCc1cc(NCCNc2ccncc2C)n2nc(C)c(C)c2n1, the “Percent Effect” value was 10.67%.
In the case of CCc1ccc(CN2CCCCC2c2n[nH]cc2-c2cc(C)no2)cc1.Cl (centres undefined), the “Percent Effect” value is reported as 16.34%.
With CN(C)c1ccc(CNCc2cnc(N3CCOCC3)nc2)cn1.Cl the “Percent Effect” value was -4.55%.
For COc1ccc(C(C)=O)cc1CN1CCn2cccc2C1C (centres undefined), the “Percent Effect” value was 9.9%.
For Cc1cc(N2CCC(c3nnc(CN(C)C)n3C3CC3)CC2)ccn1, the “Percent Effect” value was -0.4086%.
O=C(O)C(F)(F)F.O=C1N(CC2CC2)CCC12CCN(c1ncccn1)CC2 was tested, and the “Percent Effect” value was -22.74%.
In the case of Cc1nc(C2CCCN2Cc2cc(Cl)c3c(c2)OCO3)no1 (centres undefined), the “Percent Effect” value is reported as 23.975%.
For COc1ccc(CNC(Cc2ccsc2)c2ncccc2C)cc1OC (centres undefined), the “Percent Effect” value was 96.19%.
With Cl.Cn1nc(C2CCN(C(=O)CCN3CCOCC3)CC2)c2cccnc21 the “Percent Effect” value was 0.9946%.
For CN(CCc1ccncc1)Cc1nccn1Cc1ccccc1, the “Percent Effect” value was 9.887%.
For CC(C)Cc1nc(-c2ccnc(N3CCNCC3)n2)no1.Cl.Cl, the “Percent Effect” value was -11.54%.
In the case of c1cnnc(N2CCCC2CNc2nc3ccccc3o2)c1 (centres undefined), the “Percent Effect” value is reported as -7.44%.
For O=C(CCc1ccco1)Nc1cccc(S(=O)(=O)C(F)F)c1, the “Percent Effect” value was 70%.
In the case of Cn1ccnc1-c1ccc(NCC2COc3ccccc3O2)nn1 (centres undefined), the “Percent Effect” value is reported as 32.53%.
For c1ccc(Cn2ccnc2CN2CCCC2c2noc(C3CC3)n2)cc1 (centres undefined), the “Percent Effect” value was 104.2%.
With CCn1cncc1CN(Cc1ccc(OC)cc1OC)CC1CCCO1.O=C(O)CC(O)(CC(=O)O)C(=O)O (centres undefined) the “Percent Effect” value was -14.56%.
Cc1noc(C)c1CN1CCO[C@H]2CN(Cc3cncn3C)C[C@H]21.O=C(O)C(F)(F)F.O=C(O)C(F)(F)F was tested, and the “Percent Effect” value was -21.37%.
COc1ccc(NC(=O)Cn2nc(C)c(C)cc2=O)cc1OC was tested, and the “Percent Effect” value was 2.159%.
Cc1nc(CN2CCOCC3(CCN(c4ncccn4)CC3)C2)cs1.O=C(O)C(F)(F)F was tested, and the “Percent Effect” value was -11.45%.
In the case of COc1ccc(CC(=O)N2CC[C@@H](OC)[C@@H]2Cc2cccnc2)cc1.O=C(O)C(F)(F)F, the “Percent Effect” value is reported as -4.792%.
With CCN(CC)c1ncc(CNC2CCc3ncnn3C2)s1 (centres undefined) the “Percent Effect” value was 0.07548%.
For COCCN(Cc1ccccn1)Cc1sccc1C, the “Percent Effect” value was -13.89%.
With O=C(O)C(F)(F)F.O=C(O)C(F)(F)F.O=C1CO[C@@H]2CN(Cc3nccs3)C[C@H]2N1Cc1ccncc1 the “Percent Effect” value was -20.96%.
With CC(=O)N1[C@H](Cn2cncn2)C[C@@H]2CN(S(C)(=O)=O)CC[C@@H]21 the “Percent Effect” value was -11.62%.
For O=C1CCNc2ncc(-c3cccc(Cl)c3)cc2CN1C1CC1, the “Percent Effect” value was 61.09%.
For Cc1[nH]nc2ncc(C(=O)N3CCN(CC(C)O)CC3)cc12.Cl (centres undefined), the “Percent Effect” value was -10.49%.
For CO[C@H]1CN(C(=O)c2ccccn2)[C@@H]2CCCO[C@H]12.O=C(O)C(F)(F)F, the “Percent Effect” value was 0.07759%.
With COc1ccc(CN2CCC3(CC2)CC(CC(=O)NC(C)C)CO3)cc1.O=C(O)C(F)(F)F (centres undefined) the “Percent Effect” value was 0.5964%.
For CN1CCCN(C(=O)c2ccc3c(c2)nc(N2CCOCC2)n3C)CC1, the “Percent Effect” value was 98.19%.
In the case of CCCC(O)CN1CCC(=O)N(C)Cc2cc(F)ccc21 (centres undefined), the “Percent Effect” value is reported as 66.32%.
With Cc1oc(-c2ccccc2)nc1C(=O)NC1=NCCS1 the “Percent Effect” value was 105.4%.
With Cc1cc(C(=O)NCc2ccco2)nn1C the “Percent Effect” value was 12.62%.
With CC(O)CN1CCC(CNCc2c[nH]nc2C(C)(C)C)CC1 (centres undefined) the “Percent Effect” value was 0.7064%.
With Cc1ncsc1-c1nnc(C2CCCN2C(=O)CCn2cccn2)o1 (centres undefined) the “Percent Effect” value was 13.77%.
In the case of Cl.FC(F)CNc1cnc(C2CCCN2)cn1 (centres undefined), the “Percent Effect” value is reported as -21.09%.
